Data as given in PubChem BioAssay (EPA / NIEHS).
Results filed as inconclusive are left out. Activity calls are given as the source filed them. Rule for the calls: active = hit-call score of the fitted dose curve at least 0.9, where 1 is the maximum; inconclusive = response in the unintended direction; inactive = score below 0.9.

Biological target: Estrogen receptor (Homo sapiens) (UniProt P03372)
Test: CCTE_Deisenroth_AIME_96WELL_LUC_Inactive: CCTE's 96-well Estrogen Receptor Transactivation Assay without AIME metabolic competence (ERTA luciferase; metabolism negative), Deisenroth Lab (AID 2284025)
Outline: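 Metabolism-negative arm: chemicals (0.002–200 uM, 10 points) incubated 2 h with alginate-water microspheres, then medium moved onto VM7Luc4E2 cells for 24 h luciferase read-out. Positive direction vs 17beta-estradiol; n≥4 experiments.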

Chain of Estrogen receptor (Homo sapiens) (P03372 whole entry, looked up): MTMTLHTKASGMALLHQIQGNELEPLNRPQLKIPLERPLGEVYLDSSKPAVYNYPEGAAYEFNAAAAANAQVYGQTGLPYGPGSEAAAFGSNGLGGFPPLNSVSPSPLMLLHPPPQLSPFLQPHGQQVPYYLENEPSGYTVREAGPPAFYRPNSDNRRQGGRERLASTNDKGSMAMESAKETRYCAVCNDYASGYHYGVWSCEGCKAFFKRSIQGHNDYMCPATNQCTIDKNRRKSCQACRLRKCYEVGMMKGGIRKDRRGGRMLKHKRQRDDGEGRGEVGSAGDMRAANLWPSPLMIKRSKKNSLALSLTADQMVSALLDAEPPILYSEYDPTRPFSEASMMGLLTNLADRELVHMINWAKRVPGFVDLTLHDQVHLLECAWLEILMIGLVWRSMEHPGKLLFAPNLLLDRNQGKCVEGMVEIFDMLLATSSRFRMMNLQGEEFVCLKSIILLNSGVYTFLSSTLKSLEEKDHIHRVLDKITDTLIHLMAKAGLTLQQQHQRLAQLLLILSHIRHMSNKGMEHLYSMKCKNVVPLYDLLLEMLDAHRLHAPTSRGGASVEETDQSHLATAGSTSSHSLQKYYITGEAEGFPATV

SMILES | AC50 | outcome
CCCCC[C@H](O)CC(=O)CCc1ccc(O)c(OC)c1 | 24.9 µM (active) | –
COc1cc(CCC(=O)CC(=O)CCc2ccc(O)c(OC)c2)ccc1O | – | inactive
CCCCC(CC)COC(=O)CCCCC(=O)OCC(CC)CCCC (stereo not drawn) | – | inactive
c1ccc2cc3c(ccc4ccccc43)cc2c1 | 5.25 µM (active) | –
O=C(/C=C/c1ccc(O)cc1)CC(=O)/C=C/c1ccc(O)cc1 | 43.2 µM (active) | –
c1ccc2c(c1)ccc1ccccc12 | 133 µM (active) | –

Test system: not listed separately
Test: CCTE_Deisenroth_AIME_96WELL_CTox_Active: Cytotoxicity Assessment (CTOX) in CCTE's 96-well Estrogen Receptor Transactivation Assay with AIME metabolic competence (metabolism positive), Deisenroth Lab (AID 2284028)
Outline: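 Cytotoxicity in VM7Luc4E2 breast cells after 24 h exposure to medium from a 2 h metabolic pre-incubation with induced rat hepatic S9 in alginate microspheres; fluorescent live-cell protease readout, 10-point series 0.002–200 uM, n=4.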

SMILES | AC50 | outcome
CC(C)(C)c1ccc(O)c(C(C)(C)C)c1 | 155 µM (active) | –
CCCCC[C@H](O)CC(=O)CCc1ccc(O)c(OC)c1 | – | inactive
COc1cc(CCC(=O)CC(=O)CCc2ccc(O)c(OC)c2)ccc1O | 150 µM (active) | –
CCCCC(CC)COC(=O)CCCCC(=O)OCC(CC)CCCC (stereo not drawn) | – | inactive
c1ccc2cc3c(ccc4ccccc43)cc2c1 | – | inactive
O=C(/C=C/c1ccc(O)cc1)CC(=O)/C=C/c1ccc(O)cc1 | – | inactive

Test system: not listed separately
Test: CCTE_Deisenroth_AIME_96WELL_CTox_Inactive: Cytotoxicity Assessment (CTOX) in CCTE's 96-well Estrogen Receptor Transactivation Assay without AIME metabolic competence (metabolism negative), Deisenroth Lab (AID 2284029)
Outline: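 Cytotoxicity in VM7Luc4E2 breast cells was scored as loss of fluorescent signal from a live-cell protease substrate 24 h after exposure, using bidirectional curve fitting. Test media came from a 2 h metabolism-negative pre-incubation (alginate-water, no hepatic S9) of compounds at 0.002-200 uM, with at least four replicates.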

SMILES | AC50 | outcome
CC(C)(C)c1ccc(O)c(C(C)(C)C)c1 | 163 µM (active) | –
CCCCC[C@H](O)CC(=O)CCc1ccc(O)c(OC)c1 | – | inactive
COc1cc(CCC(=O)CC(=O)CCc2ccc(O)c(OC)c2)ccc1O | 164 µM (active) | –
CCCCC(CC)COC(=O)CCCCC(=O)OCC(CC)CCCC (stereo not drawn) | – | inactive
c1ccc2cc3c(ccc4ccccc43)cc2c1 | – | inactive
c1ccc2c(c1)ccc1ccccc12 | – | inactive
